Source: PubChem BioAssay
For part of these data: Entries with a potency or affinity are not part of this list. Activity calls are given as the source filed them. Unless noted, no rule for the calls is given here.

Tests used:
[1] = antimalarial activity against Dd2 strain (AID 2302;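 active = growth inhibition above 50% at the single 2 µM test dose, taken to imply half-maximal potency below 2 µM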;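 also: 0% = DMSO untreated growth and 100% = chloroquine plus artemisinin killed control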); conditions: P. falciparum Dd2 in RBCs, LDH growth readout, 72 h; at 2 µM; stronger effect = higher value
[2] = HepG2 cytotoxicity, primary screen, cytotoxicity control for P. falciparum antimalarial project, cell-based, ATP luminescence (AID 2303;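 active = inhibition above 50%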;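 also: 0% = DMSO wells and 100% = digitonin-killed cells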); conditions: HepG2 viability, 24-48 h, at 10 µM, stronger effect = higher value
[3] = target: L-lactate dehydrogenase (Plasmodium falciparum (isolate CDC / Honduras)) (UniProt Q27743); assay: PfLDH activity inhibition – cell lysate, 3D7 strain, counter-screen for P. falciparum growth inhibition project (AID 2304);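 also: 0% = vehicle and 100% = reference inhibitor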; conditions: P. falciparum 3D7 crude extract, LDH APAD/NBT absorbance; at 2 µM; stronger effect = higher value
[4] = inhibition of 3D7 malaria parasite growth – strain 3D7 (AID 2306);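 also: 0% = DMSO wells and 100% = chloroquine plus artemisinin control wells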; conditions: P. falciparum 3D7 erythrocytic growth, LDH absorbance, 72 h; at 2 µM; stronger effect = higher value
[5] = target: Calcium-dependent protein kinase 1 (Plasmodium falciparum (isolate 3D7)) (UniProt P62344); assay: PfCDPK1 kinase inhibitors, biochemical, TCAMS library (AID 1159585; cut-off not given, nearly all actives have IC50 up to about 0.98 µM;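 also: inhibitors leave more ATP so luminescence rises with inhibition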); conditions: recombinant PfCDPK1, Kinase-Glo ATP depletion luminescence
[6] = target: Plasmodium falciparum protein kinase 6 (PK6, PF3D7_1337100) (UniProt Q8IDW1); assay: PfPK6 kinase inhibitors, biochemical, TCAMS library (AID 1159586); conditions: recombinant PfPK6, Kinase-Glo ATP depletion luminescence
[7] = target: Protein kinase 7 (PK7), Plasmodium falciparum 3D7 (PF3D7_0213400) (UniProt Q7YTF7); assay: inhibition of Plasmodium PK7 catalytic activity – biochemical, TCAMS antimalarial set, Kinase-Glo luminescence (AID 1159587); conditions: recombinant PfPK7, Kinase-Glo ATP depletion luminescence
[8] = target: Calcium-dependent protein kinase 4 (Plasmodium falciparum (isolate 3D7)) (UniProt Q8IBS5); assay: PfCDPK4 kinase inhibitors, biochemical, TCAMS library (AID 1159588; cut-off not given, nearly all actives have IC50 up to about 0.91 µM); conditions: recombinant PfCDPK4, Kinase-Glo ATP depletion luminescence
Sequence of Calcium-dependent protein kinase 4 (Plasmodium falciparum (isolate 3D7)) (Q8IBS5 whole entry, looked up): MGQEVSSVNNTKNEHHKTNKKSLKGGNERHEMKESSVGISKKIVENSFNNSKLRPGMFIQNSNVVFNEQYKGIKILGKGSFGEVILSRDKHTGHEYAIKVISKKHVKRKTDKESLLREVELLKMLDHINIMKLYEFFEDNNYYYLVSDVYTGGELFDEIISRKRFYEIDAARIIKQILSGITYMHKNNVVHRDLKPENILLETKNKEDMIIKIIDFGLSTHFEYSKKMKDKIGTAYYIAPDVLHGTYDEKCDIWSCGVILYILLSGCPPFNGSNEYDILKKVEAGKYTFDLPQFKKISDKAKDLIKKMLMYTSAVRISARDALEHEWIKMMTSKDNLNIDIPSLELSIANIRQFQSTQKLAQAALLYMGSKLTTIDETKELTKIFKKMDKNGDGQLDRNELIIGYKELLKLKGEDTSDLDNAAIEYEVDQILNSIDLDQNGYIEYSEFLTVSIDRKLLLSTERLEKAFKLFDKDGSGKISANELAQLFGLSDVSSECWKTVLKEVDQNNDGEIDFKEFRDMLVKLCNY

Sequence of L-lactate dehydrogenase (Plasmodium falciparum (isolate CDC / Honduras)) (Q27743 whole entry, looked up): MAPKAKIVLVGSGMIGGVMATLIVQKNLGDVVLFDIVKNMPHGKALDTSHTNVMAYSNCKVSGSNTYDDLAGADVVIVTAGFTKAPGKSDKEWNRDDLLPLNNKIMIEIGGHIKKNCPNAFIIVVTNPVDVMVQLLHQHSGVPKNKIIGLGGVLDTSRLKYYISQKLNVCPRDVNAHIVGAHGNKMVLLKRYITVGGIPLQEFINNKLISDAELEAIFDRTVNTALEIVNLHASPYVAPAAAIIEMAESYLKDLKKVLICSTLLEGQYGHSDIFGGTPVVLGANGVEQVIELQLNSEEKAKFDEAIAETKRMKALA
Sequence of Calcium-dependent protein kinase 1 (Plasmodium falciparum (isolate 3D7)) (P62344 whole entry, looked up): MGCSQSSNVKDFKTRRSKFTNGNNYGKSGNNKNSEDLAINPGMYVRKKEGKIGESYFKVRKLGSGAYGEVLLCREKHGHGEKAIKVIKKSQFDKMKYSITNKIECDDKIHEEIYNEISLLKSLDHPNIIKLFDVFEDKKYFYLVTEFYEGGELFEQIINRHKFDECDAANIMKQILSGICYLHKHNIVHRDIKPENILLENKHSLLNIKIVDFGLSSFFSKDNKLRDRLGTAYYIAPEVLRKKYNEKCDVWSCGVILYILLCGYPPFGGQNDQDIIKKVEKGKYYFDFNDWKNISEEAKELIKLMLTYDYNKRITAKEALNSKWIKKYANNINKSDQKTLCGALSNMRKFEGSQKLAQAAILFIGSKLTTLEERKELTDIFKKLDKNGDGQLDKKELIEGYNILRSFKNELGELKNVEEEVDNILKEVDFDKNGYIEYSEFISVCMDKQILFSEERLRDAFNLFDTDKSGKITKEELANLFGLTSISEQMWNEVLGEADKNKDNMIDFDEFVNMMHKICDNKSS
Sequence of Plasmodium falciparum protein kinase 6 (PK6, PF3D7_1337100) (Q8IDW1 1-305): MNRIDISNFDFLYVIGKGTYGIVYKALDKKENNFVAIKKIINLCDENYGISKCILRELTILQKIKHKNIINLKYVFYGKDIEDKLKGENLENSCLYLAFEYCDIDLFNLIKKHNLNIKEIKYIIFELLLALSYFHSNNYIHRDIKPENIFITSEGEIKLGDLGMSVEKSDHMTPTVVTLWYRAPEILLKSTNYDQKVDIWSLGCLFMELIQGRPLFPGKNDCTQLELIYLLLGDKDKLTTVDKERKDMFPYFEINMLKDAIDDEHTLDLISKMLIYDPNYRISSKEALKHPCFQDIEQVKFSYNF
Sequence of Protein kinase 7 (PK7), Plasmodium falciparum 3D7 (PF3D7_0213400) (Q7YTF7 1-343): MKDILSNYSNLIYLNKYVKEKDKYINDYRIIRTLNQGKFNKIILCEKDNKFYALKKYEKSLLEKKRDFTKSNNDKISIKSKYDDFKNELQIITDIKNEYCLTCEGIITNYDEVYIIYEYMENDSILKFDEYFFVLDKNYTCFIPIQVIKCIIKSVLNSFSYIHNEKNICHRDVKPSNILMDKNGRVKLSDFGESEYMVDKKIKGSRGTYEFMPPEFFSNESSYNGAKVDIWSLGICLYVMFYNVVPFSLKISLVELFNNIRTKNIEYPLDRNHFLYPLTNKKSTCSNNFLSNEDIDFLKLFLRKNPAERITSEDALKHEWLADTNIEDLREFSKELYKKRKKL

CCNc1cc(C(=O)N[C@@H](Cc2ccccc2)[C@H](O)CN[C@H](C)c2ccccc2)cc(N2CCCC2=O)c1
active: growth inhibition [1] 99% | growth inhibition [4] 97%
inactive: inhibition [2] -1% | inhibition [3] 6% | outcome [5] | outcome [6] | outcome [7] | outcome [8]

COc1ccc(NC(=O)NC2CCN(CCCOc3cc(C)nc4ccccc34)CC2)cc1OC
inactive: growth inhibition [1] 9% | inhibition [2] 3% | inhibition [3] 2% | outcome [5] | outcome [6] | outcome [7] | outcome [8]
active: growth inhibition [4] 97%

O=C(/C=C/c1ccc(Cl)c(Cl)c1)NCCCCCN1CC[C@H](NC(=O)c2sc3ccccc3c2Cl)C1
active: growth inhibition [4] 97%
inactive: growth inhibition [1] 3% | inhibition [2] 26% | inhibition [3] -2% | outcome [5] | outcome [6] | outcome [7] | outcome [8]
